Measured values reported in the supplement of paper PMC7156485.
± gives the standard deviation of the averaged measurements.

Test system: HCC1569
Assay: cell number relative to DMSO (% of DMSO); higher = more cells (less growth inhibition / toxicity)
Settings: concentration: 10 µM; 24 h
Method in brief: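 HCC1569 and TDF cells (800 per well, 384-well plates, RPMI with 10% FBS) were treated with compounds at 10 µM for 24 h at 37 °C, in triplicate. Cells were fixed in 3.7% formaldehyde and stained with a rabbit anti-H1.0 antibody, an AlexaFluor 647 secondary and DAPI; six fields per well were imaged at ×10. H1.0 nuclear intensity or cell number is expressed as percent of the plate DMSO control, taking the median of replicates. HCC1569 values were smoothed for positional effects.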
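Also: TDF denotes transformed human dermal fibroblasts of mesenchymal origin.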

Row | Structure (SMILES) | cell number
1 | CC(C)NP(=O)(NC(C)C)OP(=O)(NC(C)C)NC(C)C [Tetraisopropyl pyrophosphoramide] | 99.2
2 | COc1ccc2c(c1)=NC1=C(C)NCCC=21 [Harmaline] | 99.3
3 | CC1OC1P(=O)([O-])[O-].[Na+].[Na+] (stereo not drawn) [Phosphomycin disodium] | 100
4 | Clc1ccc(C(c2ccc(Cl)cc2)n2cc[n+](CC(OCc3ccc(Cl)cc3Cl)c3ccc(Cl)cc3Cl)c2)cc1.[Cl-] (stereo not drawn) [Calmidazolium chloride] | 17.8
5 | COc1cc(C(=O)OC2CC3CCC(C2)N3C)ccc1O (stereo not drawn) [Fillalbin] | 101
6 | O=C(O)C=CC(=O)O.O=C(O)C=CC(=O)O.c1ccc2nc(N3CCNCC3)ccc2c1 [Quipazine dimaleate] | 97.5
7 | COC(=O)C1(O)CC2OC1(C)n1c3ccccc3c3c4c(c5c6ccccc6n2c5c31)C(=O)NC4 (stereo not drawn) [K-252a, Nocardiopsis sp.] | 33.7
8 | CC1OC(OC2CC(O)C3(CO)C4C(O)CC5(C)C(C6COC(=O)C6)CCC5(O)C4CCC3(O)C2)C(O)C(O)C1O (stereo not drawn) [Dihydroouabain] | 61.7
9 | NCCCNCCSP(=O)(O)O [Amifostine] | 102.2 ± 1
10 | COc1ccc2c3c1OC1C(=O)CCC4(O)C(C2)N(CC2CC2)CCC314.Cl (single isomer, unassigned; (-)) [(-)-3-Methoxynaltrexone hydrochloride] | 104
11 | Cc1c(N)nc(C(CC(N)=O)NCC(N)C(N)=O)nc1C(=O)NC(C(=O)NC(C)C(O)C(C)C(=O)NC(C(=O)NCCc1nc(-c2nc(C(=O)NCCC[S+](C)C)cs2)cs1)C(C)O)C(OC1OC(CO)C(O)C(O)C1OC1OC(CO)C(O)C(OC(N)=O)C1O)c1cnc[nH]1.O=S(=O)([O-])O (stereo not drawn) [Bleomycin sulfate] | 93.1
12 | O=[N+]([O-])c1ncc[nH]1 [Azomycin] | 100
13 | CC(N)Cc1c[nH]c2ccc(O)cc12.O=C(O)C=CC(=O)O (stereo not drawn) [alpha-Methyl-5-hydroxytryptamine maleate] | 99.8
14 | C[N+]1(C)C2CC(OC(=O)C(CO)c3ccccc3)CC1C1OC12.[Br-] (single isomer, unassigned; (-)) [(-)-Scopolamine methyl bromide] | 104
15 | COc1cc(C=C(C#N)C#N)cc(O)c1O [Tyrphostin AG 34] | 102
16 | COc1ccc2c(c[n+](C)c3c4cc5c(cc4ccc23)OCO5)c1OC.[Cl-] [Chelerythrine chloride] | 55.4
17 | CC(NC(C)(C)C)C(=O)c1cccc(Cl)c1.Cl (stereo not drawn) [Bupropion hydrochloride] | 106
18 | C/C(Nc1ccccc1)=C1\C(=O)NC(Cc2ccccc2)C1=O (stereo not drawn) [(3E)-3-(1-anilinoethylidene)-5-benzyl-2,4-pyrrolidinedione] | 60.4
19 | CC(C)C1(NC(=O)C2CC3c4cccc5[nH]cc(c45)CC3N(C)C2)OC2(O)C3CCCN3C(=O)C(Cc3ccccc3)N2C1=O (stereo not drawn) [Dihydroergocristine] | 104

Row | Structure (SMILES) | cell number
20 | OC1CN2CCC(O)C2C(O)C1O (stereo not drawn) [Castanospermine] | 100
21 | Cc1cc(C2CCCN2C)on1 (stereo not drawn) | 102
22 | CC(C)NCC(O)c1ccc(N)c(C#N)c1 (stereo not drawn) [Cimaterol] | 103
23 | NNC(=O)c1ccc(O)cc1 [4-Hydroxybenzhydrazide] | 97.7
24 | CCCCCCCCCCCCCCCC(=O)OCC(COP(=O)([O-])OCC[N+](C)(C)C)OC(C)=O (stereo not drawn) | 102
25 | CCCN(CCC)C(=O)Cc1c(-c2ccc(Cl)cc2)nc2ccc(Cl)cn12 | 87.6
26 | Br.CCCN(CCC)CCc1ccc(O)c(O)c1 [Dipropyldopamine hydrobromide] | 97.9
27 | COc1ccc2c(c1)C(=Cc1cnc[nH]1)C(=O)N2 | 72.4
28 | CN1C2CCC1CC(OC(=O)C(CO)c1ccccc1)C2.CN1C2CCC1CC(OC(=O)C(CO)c1ccccc1)C2.O.O=S(=O)(O)O (stereo not drawn) [Atropine sulfate] | 102
29 | N#CC(C#N)=Cc1ccc([N+](=O)[O-])c(O)c1 [Tyrphostin AG 126] | 99.1
30 | CP(=O)([O-])C1=CC[NH2+]CC1 | 96.6
31 | O=C(O)CC[N+](=O)[O-] [3-Nitropropionic acid] | 103
32 | CN(C)Cc1c[nH]c2ccccc12 [Gramine] | 96.9
33 | CCN(CCCl)Cc1ccccc1Br.Cl [DSP-4 hydrochloride] | 98.7
34 | NCCN(CCN)N(O)N=O [1,1-bis(2-aminoethyl)-2-hydroxy-3-oxotriazane] | 99.5
35 | CCN1CC2(COC)CCC(OC)C34C5CC6C(OC)CC7(OCOC7(C(O)C23)C14)C5C6OC (stereo not drawn) [Delcorine] | 103
36 | O=c1[nH]c2ccccc2n1C1CCN(Cc2ccc(-c3nc4cc5[nH]cnc5cc4nc3-c3ccccc3)cc2)CC1 [Akt Inhibitor VIII, Isozyme-Selective, Akti-1/2] | 75.9
37 | CC(C)(C)c1cc(C=C(C#N)C#N)cc(C(C)(C)C)c1O [Tyrphostin A9] | 54.6
38 | CN1CC(CO)CC2c3cccc4[nH]cc(c34)CC21 (stereo not drawn) [9,10-Dihydrolysergol] | 96.5
